Screening results from PubChem.
KB-3-1 cytotox = qHTS assay for MDR1-selective chemotherapeutics: Primary screen using the parental adenocarcinoma cell KB-3-1; KB-3-1 viability, CellTiter-Glo ATP luminescence, 72 h; Potency, µM (series often up to 46.1 µM), most hits filed as cytotoxic; 400,000 tested, 1.4% active; AID 1347075, 2019; note: % is set by controls: 0 for no effect and ±100 for the full control effect; nearly all actives have a fitted effect of over 60% in size
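Cytotoxicity measured as CellTiter-Glo luminescence after 72 h at 37 C. Compound titrations were pinned onto drug-naive KB-3-1 parental adenocarcinoma cells grown in DMEM with 10% FBS, and normalized data fitted to concentration-response curves.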
KB-V1 MDR tox = qHTS assay for MDR1-selective chemotherapeutics: Primary screen using the drug-selected MDR subline cells KB-V1 | KB-V1 MDR cells viability, CellTiter-Glo, 72 h | AID 1347076, 2019 | 400,000 tested, 3.4% active | Potency, µM (titrated, usually from 46.1 µM), actives largely listed as cytotoxic; note: % is set by controls: 0 for no effect and ±100 for the full control effect; nearly all actives have a fitted effect of over 60% in size
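Compound-treated KB-V1 multidrug-resistant cells, 72 h, 37 degrees C; viability by CellTiter-Glo. Fitted qHTS curves give the values.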
SW480 rereplic = A quantitative high throughput screen for small molecules that induce DNA re-replication in SW480 colon adenocarcinoma cells. AID 624297, 2012. Potency, µM (top dose mostly 46.1 µM), inactives show top-dose re-replication activation, most hits filed as activators. 340,000 tested, 1.8% active. SW480 DNA re-replication, Hoechst DNA content imaging, 48 h; note: % of control where 0% means no effect; nearly all actives have a fitted effect of over 55% in size
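Treated cells incubate 48 hr (37 C, 5% CO2), are stained 40 min with Hoechst, and nuclear fluorescence is enumerated; a rise in nuclei with high DNA signal marks re-replication.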
MCF10A rereplic = A quantitative high throughput screen for small molecules that induce DNA re-replication in MCF 10a normal breast cells; MCF 10A DNA re-replication, Hoechst nuclear intensity, 48 h; 350,000 tested, 2.9% active; Potency, µM (titrated, usually from 46.1 µM), for the others: top-dose activity, positive = re-replication, hits mostly activators; AID 624296, 2012; note: % of control where 0% means no effect; nearly all actives have a fitted effect of over 50% in size
HT1080-NT tox = qHTS for induction of synthetic lethality in tumor cells producing 2HG: qHTS for the HT-1080-NT fibrosarcoma cell line; AID 686970, 2013; 360,000 tested, 1.6% active; Potency, µM (doses to about 46.1 µM), for inactives: at the highest dose activity, negative = less viability, usual class: cytotoxic; HT-1080-NT fibrosarcoma viability, CellTiter-Glo ATP luminescence, 48 h;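 note: NT is the 2HG producing partner of a matched IDH1 knockdown line; 0% = DMSO-treated cells and -100% = media-only wells without cells; nearly all actives have a fitted effect of over 55% in size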
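Fibrosarcoma NT cells, 750 per well in 5% FBS RPMI, were exposed to compound for 48 hours. Viability: CellTiter-Glo luminescence.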
HT1080 IDH1KD tx = qHTS for induction of synthetic lethality in tumor cells producing 2HG: qHTS for the HT-1080-IDH1KD cell line. 360,000 tested, 2% active. Potency, µM (series often up to 46.1 µM), for inactives: top-dose activity, negative = toxicity, actives largely listed as cytotoxic. HT-1080 IDH1 knockdown viability, ATP luminescence, 48 h;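 note: 0% = DMSO wells and -100% = cell-free medium wells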
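Knockdown cells (IDH1KD HT-1080) received compounds 2 h after plating at 750 cells/well and were kept 48 h at 37 °C in 5% FBS RPMI. A CellTiter-Glo luminescence read gave % activity for curve fitting.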
Starred values were filed as active, the others as inactive; i = inactive; ? = inconclusive; . = no result given; [ ] = remark or other dose. Most compounds without a hit are left out; they make up all but 8% or so of the library. Calls come from the whole dose curve; as a rule, active = well fitted curve in the direction sought with a large enough effect; inconclusive = small, poorly fitted or top-dose-only effect, or another doubt; inactive = no such curve, though single readings can be large; an effect the other way counts as inactive or inconclusive. Potency is the fitted concentration of half-maximal effect.

SMILES | KB-3-1 cytotox | KB-V1 MDR tox | SW480 rereplic | MCF10A rereplic | HT1080-NT tox | HT1080 IDH1KD tx
O=C(O)/C=C/C(=O)Nc1ccc2nccnc2c1 | i | i | -0.1% | 0.8% | 4.4% | -2.5%
COc1ccc(-c2csc3ncnc(N4CCN(c5ccccc5OC)CC4)c23)cc1 | ? | ? | 4.8% | ? | -18.5% | -6.5%
Cc1ccc(C(=O)CSc2nnc(-c3ccc4[nH]c(C)c(C)c4c3)o2)cc1C | i | i | 1.3% | -1.1% | 11.2% | 3.1%[9.24 µM]
O=C(C[n+]1ccccc1Br)c1ccc(-c2ccccc2)cc1 | i | ? | . | . | . | .
CCOC(=O)C1(N(CC)CC)Sc2cc(C)ccc2NC1=O (stereo not given) | ? | 10.3µM* | ? | ? | ? | ?
O=C1/C(=C\c2ccccn2)SC(=S)N1Nc1ncc(C(F)(F)F)cc1Cl | ? | i | -4.3% | 2.1% | -0.4% | -0.3%
O=C(NP(=O)(N1CCOCC1)N1CCOCC1)C1=C(N2CCOCC2)/C(=C\c2ccccc2)CC1 | i | i | ? | 23.1µM* | 4.8% | 4.1%
CCN(CC(=O)Nc1ccccc1OC)CC(=O)Nc1ccccc1C(F)(F)F | i | ? | ? | ? | -8.8% | -12.6%
O=C(CC(=O)c1ccccc1)CS(=O)(=O)c1ccccc1 | i | 11.6µM* | 4.6% | ? | 4.1% | -18.4%
COC(=O)c1ccc(NC(=O)CSc2nnc3c4ccccc4n(C(C)C)c3n2)cc1 | i | ? | . | . | . | .
CC(C)(C)CCN1CCC(CN2CCNC(=O)C2=O)CC1 | ? | i | -8.3% | -0.2% | 7.5% | 11.7%
Cc1cc2c(cc1C)NC(CC(=O)NCc1ccccc1)C(=O)N2 (stereo not given) | i | ? | ? | 14.1µM* | 4.2% | -28.0%
Cc1cccc(C(=O)NCC(c2ccc3c(c2)OCO3)N2CCN(c3ccccc3F)CC2)c1 (stereo not given) | i | i | . | . | . | .
CCc1nnc(NC(=O)CSc2nnc(-c3ccccc3O)n2-c2ccc(C)cc2)s1 | ? | ? | ? | ? | 13µM* | 13µM*
CCOC(=O)c1[nH]c(C)c(C(=O)Nc2cc(OC)ccc2OC)c1C | 1.26µM* | 0.501µM* | 1.26µM* | 0.631µM* | 0.631µM* | 0.562µM*
CCOC(=O)C(=O)NNc1ccc(C)cc1 | i | i | 3.5% | ? | ? | -2.3%
COc1ccc(C(=O)COC(=O)C2COc3ccccc3O2)cc1F (stereo not given) | i | i | 0.2% | 2.2% | -2.6% | 0.0%
CCCn1c2ccccc2c2nc3ccccc3nc21 | i | i | ? | 22.4µM* | -16.9% | -5.0%
Cc1cc(C)nc(N/N=C/c2cccc3ccccc23)n1 | i | 18.4µM* | 4.2% | -5.5% | 14.0% | 3.6%
Cc1nc([N+](=O)[O-])c(Br)n1CC(=O)c1ccccc1 | i | i | ? | ? | ? | ?
CC(C)(C)c1ccc(S(=O)(=O)Nc2cccc(C3OCCCO3)c2)cc1 | i | 14.6µM* | -2.6% | -0.8% | -1.6% | -8.5%
CC(=O)c1ccc(C(=O)N(Cc2cccnc2)c2nc3c(Cl)cccc3s2)cc1 | i | i | . | . | . | .
CCCCCn1c(CN2CCN(c3cccc(Cl)c3)CC2)nc2c1c(=O)[nH]c(=O)n2C | 23.1µM* | ? | ? | 11.6% | ? | ?
O=C(Nc1cn(-c2ccccc2)nc1-c1ccc(F)cc1)c1ccccc1 | i | 16.4µM* | -8.6% | -7.9% | 0.2% | 0.7%
